Test results reported in PubChem BioAssay (EPA / NIEHS).
Active and inactive are the calls of the source. How the source made its calls: active means hit-call score of the fitted dose curve at least 0.9, where 1 is the maximum; inactive means score below 0.9.

Experiments:
[1] = ATG_AP_1_CIS: Attagene CIS-FACTORIAL HepG2 Assay for human Activator Protein 1 (AP-1) (AID 2282931); settings: HepG2 Attagene cis-factorial AP-1 reporter mRNA; actives raise or lower the signal
Procedure, shortened: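 Readout is reporter transcript level from endogenous transcription factor activity, quantified by RT-PCR with fluorescent primer extension and capillary electrophoresis. Transiently transfected HepG2 cells, 24 h exposure. Curves fitted both directions versus DMSO.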

[2] = ATG_AP_2_CIS: Attagene CIS-FACTORIAL HepG2 Assay for human Activator Protein 2 (AP-2) (AID 2282932); settings: HepG2 AP-2 cis-reporter, Attagene transcription factor profiling; actives raise or lower the signal
Procedure, shortened: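 HepG2, transient MRTU transfection, cis-regulated reporters; 24 h compound exposure; RNA isolated, RT-PCR, 6-FAM labelling, HpaI digest, CE fluorescence. DMSO = negative control/baseline, bidirectional fit.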

[3] = ATG_BRE_CIS: Attagene CIS-FACTORIAL HepG2 Assay for human Bone Morphogenetic Protein (BMP) Response Element (BRE) (AID 2282933); settings: HepG2 BMP response element reporter, Attagene transcription factor profiling; actives raise or lower the signal
Procedure, shortened: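 HepG2 cells transiently transfected with multiplexed cis-element reporter units were dosed with chemical for 24 h. Reporter mRNA was measured by RT-PCR with fluorescent labelling, HpaI digestion and capillary electrophoresis; bidirectional fitting relative to DMSO.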

[4] = biological target: Transcription factor E2F1 (Homo sapiens) (UniProt Q01094); test: ATG_E2F_CIS: Attagene CIS-FACTORIAL HepG2 Assay for human E2F Transcription Factor 1 (AID 2282935); settings: HepG2 Attagene cis-reporter, E2F reporter RNA transcripts; actives raise or lower the signal
Procedure, shortened: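 Cis-element reporter mRNA induction in transiently transfected HepG2, 24 h exposure. Activity fitted in both directions relative to DMSO negative control.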

[5] = ATG_E_Box_CIS: Attagene CIS-FACTORIAL HepG2 Assay for human Enhancer Box (E-box) (AID 2282936); settings: HepG2 E-box cis-reporter transcription, actives raise or lower the signal
Procedure, shortened: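 Cells: HepG2 (human liver), transient MRTU transfection. Exposure 24 h. RNA → oligo(dT) RT → PCR → 6-FAM label → HpaI → CE. Activity fitted both directions relative to DMSO.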

[6] = ATG_M_61_CIS: Attagene CIS-FACTORIAL HepG2 Assay for M61 Transcription Factor (Internal Marker) (AID 2282937); settings: HepG2 Attagene CIS-FACTORIAL M61 internal marker reporter; actives raise or lower the signal
Procedure, shortened: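 Readout is reporter mRNA by RT-PCR, fluorescent primer extension and capillary electrophoresis, with gain or loss fitted relative to DMSO. Transfected HepG2 cells carrying endogenous-TF-driven cis reporters were exposed to chemicals for 24 hours.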

[7] = ATG_EGR_CIS: Attagene CIS-FACTORIAL HepG2 Assay for human Early Growth Response 1 (EGR1) (AID 2282938); settings: HepG2 Attagene CIS-FACTORIAL EGR reporter mRNA; actives raise or lower the signal
Procedure, shortened: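 After 24 h compound exposure, RNA from reporter-transfected HepG2 cells was reverse-transcribed, PCR-amplified, fluorescently labelled and resolved by capillary electrophoresis. EGR1 reporter transcript changes, up or down, were fitted against DMSO, reflecting endogenous transcription-factor activity.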

[8] = ATG_M_19_CIS: Attagene CIS-FACTORIAL HepG2 Assay for M19 Transcription Factor (Internal Marker) (AID 2282939); settings: HepG2 Attagene CIS-FACTORIAL M19 internal marker reporter; actives raise or lower the signal
Procedure, shortened: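 HepG2 cells transiently transfected with cis-regulated multiple reporter transcription units were dosed for 24 h; reporter mRNA was quantified by RT-PCR, 6-FAM primer-extension labelling, HpaI digestion and capillary electrophoresis, with bidirectional fitting against DMSO baseline.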

[9] = ATG_ERE_CIS: Attagene CIS-FACTORIAL HepG2 Assay for Estrogen Response Element (ERE) (AID 2282940); settings: HepG2 ERE cis-reporter, Attagene RNA transcript; actives raise or lower the signal
Procedure, shortened: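 HepG2 cells transiently transfected with cis-promoter-driven multiplexed reporter transcription units report endogenous TF activity. After 24 h compound exposure, reporter mRNA is quantified by RT-PCR with capillary electrophoresis fluorescence; bidirectional fitting versus DMSO baseline.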

[10] = biological target: Retinoic acid receptor alpha (Homo sapiens) (UniProt P10276); test: ATG_DR5_RAR_CIS: Attagene CIS-FACTORIAL HepG2 Assay for human Retinoic Acid Receptor Alpha (RARE), DR5 submotif (AID 2282934); settings: HepG2 Attagene cis-factorial RARE DR5 reporter, mRNA; actives raise or lower the signal;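 on AC50: reporter responds to endogenous RAR alpha beta and gamma in HepG2 not RARA alone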
Procedure, shortened: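 Transient MRTU transfection of HepG2; 24 h compound treatment; TriZol RNA, oligo(dT) RT, PCR, FAM labelling, capillary electrophoresis. Bidirectional fit vs DMSO. Endogenous TF activity at DR5 RARE.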

Measured: AC50

Transcription factor E2F1 (Homo sapiens), sequence (Q01094 whole entry, looked up): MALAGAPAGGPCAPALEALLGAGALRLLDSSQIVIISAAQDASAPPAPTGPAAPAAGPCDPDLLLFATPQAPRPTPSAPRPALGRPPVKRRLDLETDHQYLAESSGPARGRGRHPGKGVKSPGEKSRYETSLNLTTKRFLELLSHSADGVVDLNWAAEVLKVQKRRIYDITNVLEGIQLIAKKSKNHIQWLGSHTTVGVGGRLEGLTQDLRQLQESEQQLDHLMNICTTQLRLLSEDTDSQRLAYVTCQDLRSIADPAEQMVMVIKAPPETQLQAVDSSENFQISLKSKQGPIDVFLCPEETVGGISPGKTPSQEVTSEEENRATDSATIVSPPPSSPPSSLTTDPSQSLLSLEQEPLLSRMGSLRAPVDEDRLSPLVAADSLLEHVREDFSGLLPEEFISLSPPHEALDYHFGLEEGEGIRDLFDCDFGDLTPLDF
Retinoic acid receptor alpha (Homo sapiens), sequence (P10276 whole entry, looked up): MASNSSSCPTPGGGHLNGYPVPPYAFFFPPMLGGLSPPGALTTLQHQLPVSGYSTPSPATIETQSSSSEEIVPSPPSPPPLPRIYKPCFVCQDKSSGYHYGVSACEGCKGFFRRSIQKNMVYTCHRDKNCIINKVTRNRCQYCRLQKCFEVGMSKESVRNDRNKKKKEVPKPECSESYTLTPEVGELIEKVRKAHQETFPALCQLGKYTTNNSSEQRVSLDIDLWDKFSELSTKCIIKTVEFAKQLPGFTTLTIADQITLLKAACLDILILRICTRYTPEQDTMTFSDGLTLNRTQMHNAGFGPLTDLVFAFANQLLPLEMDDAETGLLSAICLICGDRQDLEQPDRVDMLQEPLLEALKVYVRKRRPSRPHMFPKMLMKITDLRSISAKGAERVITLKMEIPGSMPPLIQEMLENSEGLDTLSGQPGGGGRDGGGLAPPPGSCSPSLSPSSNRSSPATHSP

NNC(=S)NN
not listed: [10]
inactive: all other assays above

CC(C)CCCCCCOC(=O)c1ccccc1C(=O)OCCCCCCC(C)C
not listed: [10]
inactive: all other assays above

CCOC(=O)CP(=O)(OCC)OCC
not listed: [2] | [10]
inactive: all other assays above

O=CC=O
not listed: [2]
inactive: all other assays above

CCOP(=S)(OCC)SCCS(=O)(=O)CC
not listed: [2] | [4]
inactive: all other assays above

c1cc[c]([Hg][c]2ccccc2)cc1
active: [7] 26.4 µM
not listed: [2] | [4]
inactive: all other assays above

Cl/C=C\C[N+]12CN3CN(CN(C3)C1)C2
active: [1] 181 µM | [3] 19.8 µM | [5] 76.9 µM
not listed: [4] | [10]
inactive: all other assays above

O=C(O)C(Cl)(Cl)Cl
not listed: [2] | [9]
inactive: all other assays above

CCC[CH2][Sn]([CH2]CCC)([CH2]CCC)[O]C(=O)c1ccccc1
inactive: [1] | [5] | [6] | [7] | [8]
active: [3] 0.218 µM | [9] 0.0334 µM

CCOC(=O)/C=C(C)/C=C/C[C@@H](C)CCCC(C)C
active: [1] 100 µM | [10] 33.4 µM | [4] 180 µM | [5] 106 µM | [7] 158 µM | [8] 157 µM
inactive: [3] | [6] | [9]

C=C(C)C#N
not listed: [2]
inactive: all other assays above

Clc1nc(Cl)nc(Cl)n1
not listed: [2] | [4] | [10]
inactive: all other assays above

O=C1C(Cl)=C(Cl)C(=O)c2ccccc21
active: [9] 5.75 µM
not listed: [2]
inactive: all other assays above

COP(=S)(OC)Oc1ccc(S(=O)(=O)N(C)C)cc1
not listed: [2] | [4]
inactive: all other assays above

CCCCC(CC)CO[N+](=O)[O-] (stereo not drawn)
active: [10] 99.5 µM
not listed: [2] | [4]
inactive: all other assays above

Nc1ncc([N+](=O)[O-])s1
not listed: [2]
inactive: all other assays above

CC(=O)C=C(C)C
not listed: [2]
inactive: all other assays above

Fc1ccc(C2(Cn3cncn3)OC2c2ccccc2Cl)cc1 (stereo not drawn)
active: [3] 69.9 µM
not listed: [2] | [4]
inactive: all other assays above

CCOC(=O)Nc1cccc(OC(=O)Nc2ccccc2)c1
not listed: [2] | [4]
inactive: all other assays above

Cc1ccc2ccccc2c1C
not listed: [1]
inactive: all other assays above

C[C@H]1CCCC(=O)CCC/C=C/c2cc(O)cc(O)c2C(=O)O1
inactive: [1] | [5] | [6] | [8]
active: [3] 64.5 µM | [7] 10.2 µM | [9] 0.00291 µM

C=C(C)C(=O)[O][Sn]([CH2]CCC)([CH2]CCC)[CH2]CCC
active: [1] 0.451 µM | [10] 0.00707 µM | [5] 0.562 µM
not listed: [2] | [4]
inactive: all other assays above

CC(C)OC(=O)Nc1ccccc1
not listed: [2]
inactive: all other assays above

CCC(=O)C(CC(C)N(C)C)(c1ccccc1)c1ccccc1 (stereo not drawn)
active: [5] 48.8 µM
not listed: [2] | [4]
inactive: all other assays above

COC(=O)c1sccc1S(=O)(=O)NC(=O)Nc1nc(C)nc(OC)n1
active: [9] 47.4 µM
not listed: [2]
inactive: all other assays above

COP(=S)(OC)Oc1ccc(Sc2ccc(OP(=S)(OC)OC)cc2)cc1
active: [3] 6.58 µM | [7] 29.8 µM
not listed: [2]
inactive: all other assays above

CCNc1nc(NC(C)(C)C)nc(SC)n1
active: [1] 152 µM | [5] 160 µM
not listed: [2]
inactive: all other assays above

COC[C@H](C)N(C(=O)CCl)c1c(C)csc1C
not listed: [2] | [4] | [10]
inactive: all other assays above
